From PubChem BioAssay
The full list was thinned out, with hits kept by preference.
IDE exosite FP: displaces the probe from the exo-site of human IDE; P14735; purified IDE, FL-6b probe fluorescence polarization; stronger effect = lower value; z-score at 20 µM; 17,000 tested, 6.3% active; AID 1259349;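 active means z-score of -3 or lower, meaning strong loss of probe binding signal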;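 further: His-tagged human IDE residues 42-1019 made in E. coli with 30 nM FL-6b probe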
An asterisk follows results filed as active.

SMILES | IDE exosite FP
O=C(Cc1ccccn1)N1CCCCN2[C@H](CO)[C@H](c3ccc(C#Cc4ccccc4)cc3)[C@H]2C1 | -9.5*
OC[C@@H]1[C@@H]2c3ccccc3NC[C@@H]2N1Cc1cccnc1 | 1.1
CCCC#Cc1ccc([C@@H]2[C@H]3CN(C(=O)Cc4ccccn4)CCCCN3[C@H]2CO)cc1 | -1.7
COc1ccccc1CN1[C@H](CO)[C@H](c2ccccc2)C12CN(C(=O)Cc1ccccc1)C2 | -0.3
CN(C)CC#Cc1ccc([C@@H]2[C@H]3CN(C(=O)Cc4ccccn4)CCCCN3[C@H]2CO)cc1 | 0.57
COc1ccc(C#Cc2ccc([C@H]3[C@H]4CN(C(=O)Cc5ccccc5)CCCCN4[C@H]3CO)cc2)cc1 | 3.1
O=C(Cc1ccccc1)N1CCCCN2[C@@H](CO)[C@H](c3ccc(C#CC4(O)CCCC4)cc3)[C@@H]2C1 | 3.4
OC[C@H]1Nc2ccc(C#Cc3cccnc3)cc2[C@H]2NCC[C@H]21 | 2.8
